According to PubChem BioAssay (NCATS):
Activity calls are given as the source filed them. A call without a number means that no potency is given here. Calls follow the shape of the dose curve; as a rule, active = well fitted activation curve with a large enough effect; inconclusive = small, poorly fitted or top-dose-only effect; inactive = flat fitted curve, though single readings scatter.

assay: Cellular Toxicity (caspase-3) Mesangial (AID 660); details: mesangial cells; Potency: caspase-3 activation; series mostly up to 91.7 µM;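 also: combined caspase 3 and 7 activity read by Caspase-Glo luminescence; cells exposed to compound for 16 h before the caspase read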
From the text: NIH Chemical Genomics Center [NCGC]
NIH Molecular Libraries Screening Centers Network [MLSCN]
National Institutes of Environmental Health Sciences [NIEHS]
National Toxicology Program [NTP]
We have developed a 1536-well cell-based assay for quantitative high throughput screening (qHTS) against a number of cell lines to determine in vitro caspase 3/7 of small molecules. This particular assay uses the mesangial cell line which is derived from normal human renal glomeruli.
NCGC Assay Protocol Summary:
The Caspase-Glo 3/7 assay (Promega) is a homogeneous method to measure caspase-3 and caspase-7 activities in cultured cells. The quantitation of caspase 3/7 activity is based on the cleavage of a peptide-aminoluciferin substrate. After caspase cleaves the substrate the free aminoluciferin is liberated and serves as the substrate of luciferase, which generates the light. The luminescent signal is proportional to amount of caspase 3/7 activity present.
Using the Caspase-Glo 3/7 assay, the amount of caspase 3/7 activity was measured in the mesangial cell line with complete culture medium following compound treatment for 16 hours. The assay was performed in opaque white 1536-well plates. In the screen, tamoxifen and doxorubicin were used as positive controls. Library compounds were measured for their ability to cause the activation of caspase 3/7 in the cell line, as reflected by an increase in luminescence signal, in a concentration-dependent manner. Data were normalized to the controls for basal activity (DMSO only) and 100% stimulation (100 uM tamoxifen). AC50 values were determined from concentration-response data modeled with the standard Hill equation.
qHTS protocol for caspase 3/7 assay in mesangial cell line
[Step] [Parameter] [Value] [Description]
1. Reagent; 5 uL; 1000 mesangial cells/well
2. Time; 5 hr; 37 °C incubation
4. Controls; 23 nL; Tamoxifen 0.23 uM to 100 uM & doxorubicin 7.0 pM to 100 uM
5. Time; 16 hr; 37 °C incubation
6. Reagent; 5 uL; Caspase-Glo 3/7 reagent
7. Time; 20 min; Room Temperature
8. Detection; Luminescence; Viewlux plate reader
Keywords: caspase 3/7, apoptosis, mesangial cell line, luminescence, NTPHTS, NTPHTS_NCGC, NIEHS, EPA, DSSTox, MLSMR, MLSCN, NIH Roadmap, qHTS, NCGC
Potency is read from the fitted curve at half-maximal effect.

Row | SMILES | Potency
1 | CC[C@H](C)C(=O)O[C@H]1C[C@@H](C)C=C2C=C[C@H](C)[C@H](CC[C@@H]3C[C@@H](O)CC(=O)O3)[C@H]21 | inactive
2 | CC(=O)[C@H]1CC[C@H]2[C@@H]3CCC4=CC(=O)CC[C@]4(C)[C@H]3CC[C@]12C | inactive
3 | COc1ccc2cc3[n+](cc2c1OC)CCc1cc2c(cc1-3)OCO2 | inactive
4 | CC1=NN(c2ccccc2)C(=O)C1 | inactive
5 | NNC(=O)c1ccncc1 | inactive
6 | N=C(N)c1ccc(OCCCCCOc2ccc(C(=N)N)cc2)cc1 | inactive
7 | CN(C)c1ccc(C(=C2C=CC(=[N+](C)C)C=C2)c2ccc(N(C)C)cc2)cc1 | 31.6 µM (active)
8 | Cc1ncc([N+](=O)[O-])n1CCO | inactive
9 | O=C(O)c1cc(=O)[nH]c(=O)[nH]1 | inactive
10 | NC(N)=NC(N)=NCCc1ccccc1 | inactive
11 | Cc1nnc(NS(=O)(=O)c2ccc(N)cc2)s1 | inactive
12 | O=C(N[C@H](CO)[C@H](O)c1ccc([N+](=O)[O-])cc1)C(Cl)Cl | inactive
13 | CC(=O)Oc1ccccc1C(=O)Nc1ncc([N+](=O)[O-])s1 | inactive
14 | Cc1cc(NS(=O)(=O)c2ccc(N)cc2)no1 | inactive
15 | Cc1noc(NS(=O)(=O)c2ccc(N)cc2)c1C | inactive
16 | C[C@]12C=CC(=O)C=C1CC[C@@H]1[C@@H]2C(=O)C[C@@]2(C)[C@H]1CC[C@]2(O)C(=O)CO | inactive
17 | CCc1cc(C(N)=S)ccn1 | inactive
18 | Cc1ccnc2c1NC(=O)c1cccnc1N2C1CC1 | inactive
